According to ChEMBL document CHEMBL4513216, “Probing the Open Global Health Chemical Diversity Library for Multistage-Active Starting Points for Next-Generation Antimalarials” (ACS Infect Dis, 2020):
In all, about 65,000 compounds went through this assay and about 2,100 (3.2%) showed an effect of 50% or more. The median lay at about -52%. For the sample, strong results were picked, then their nearest neighbours and some compounds at random.

test system: Plasmodium falciparum; assay: Screen against P. falciparum Asexual Blood Stage (ABS), at 5uM; format: functional, Dd2; details: tested at 5 uM

SMILES	INHIBITION [%]
c1ccc(O[C@@H]2CN(Cc3nccs3)[C@@H]3CCCO[C@@H]32)nc1	-4.8
COCCN1CCN(S(=O)(=O)C2CC2)Cc2ccc(C)nc21	-12
Clc1cccc2c3c([nH]c12)CCN(Cc1cc2n(n1)CCNC2)C3	79.1
Cc1cc(CN2C[C@@H]3CCCO[C@@H]3[C@H](Nc3ccccn3)C2)no1	-62.6
c1cncc(-c2ccc3c(c2)CCC32CCNCC2)c1	86.9
CSCCCN1CC[C@@]2(O)CCN(c3ncccn3)C[C@H]2C1	16.4
CN(c1ncnc2ccccc12)C1CCCN(c2cccnn2)C1 (stereo not drawn)	74.4
COc1ccccc1C1(CNCc2cccc(O)c2)CCOCC1	82.8
Cc1nc(CN2CCN(C(=O)Cc3cccc(Cl)c3)CC2)no1	-18.4
COCCN(CC1CC1)c1nc(CCN)nc2sc(C)c(C)c12	77.5
COc1cccc(CNCc2ccccc2Cl)c1O	77
CCc1ccc(OCC(=O)N2CCN(CC)CC2)cc1	-123
Cc1c(C(=O)O)nnn1Cc1cccc(C(F)(F)F)c1	-66.5
COc1ccc(C(=O)C2CCCN(Cc3ccccc3O)C2)c(OC)c1 (stereo not drawn)	-55.9
O=C1N(Cc2cccc(F)c2F)CCCC1(O)CNCC1CCCCC1 (stereo not drawn)	74.4
COc1ccc2c(c1)c(C(=O)Nc1nnn[nH]1)cn2C(C)C	-11.6
CC(C)(C)c1cn(C[C@H]2CC3CCN2C[C@@H]3C(=O)NC2CC2)nn1 (stereo partly drawn)	-148
Cc1cc(CN2C[C@@H]3COC[C@]3(CNS(C)(=O)=O)C2)no1	-20.4
CC(C)NC1CC2(CCNCC2)c2cc(F)ccc21 (stereo not drawn)	11.4
O=C1C[C@@H]2CC[C@H](CN1)N2C1CCSCC1	-19.5
CCN(CC)CCN1CCO[C@H]2[C@@H](OCc3ccccn3)CC[C@@H]21	-115

SMILES	INHIBITION [%]
OC1(c2ccc(F)cc2)CCN(Cc2ccccc2N2CCCC2)CC1	71.9
O=C(C1CCC1)N1C[C@H]2CNC[C@H]2C1	-30.2
COc1cccc(Nc2nc(N3CCCC3)nc3c2CNCC3)c1	85.7
Cc1nc(CN2CCCC(CCc3ccc(F)c(F)c3)C2)c[nH]1 (stereo not drawn)	81.9
COC(=O)N1CC2(CCNCC2)c2cc(Cl)ccc21	13.1
c1cncc(CN2CCCC3(COCCN(c4nccs4)C3)C2)c1 (stereo not drawn)	10.9
CCc1cc(CN2C[C@@H]3CC[C@H]2CN(C2Cc4ccccc4C2)C3)on1	88.2
Cc1cccn2cc(CC(=O)N(CCN(C)C)CC3CCCO3)nc12 (stereo not drawn)	-84.6
CN(C)Cc1cncc2c1CCN(Cc1cnn(C)c1)C2	-86.8
O=C1CO[C@@H]2CN(C3CCOCC3)C[C@H]2N1Cc1ccncc1	-24.5
COc1ccccc1CNCc1nn(-c2ccccc2)c2c1CCC2	81.6
Cc1ccc2c(n1)N(CC1CC1)CCN(Cc1ccco1)C2	-45.2
O=C(C1CCCCC1)N1C[C@H]2CNC[C@H]2C1	44.5
Cn1ccnc1CN1CC[C@H]2CO[C@H](CNc3ncccn3)[C@H]2C1	-52.6
Cc1cc(CC(=O)N2CCN(CC3CC3)[C@@H]3CS(=O)(=O)C[C@@H]32)ccc1F	-75.7
CCCNC(=O)c1cn(C(C)(C)C)c2ncccc12	-149
Cc1cc(CNC2(c3ccccc3)CCCCC2)no1	44.9
Cc1ccc(NCCCNC(=O)C2CCCN(Cc3ccco3)C2)nc1 (stereo not drawn)	70.6
O=C(NCCN1CCCCC1)C(c1ccccc1)N1CCCC1 (stereo not drawn)	80
CNC(C)Cc1ccccc1Sc1ccc(O)cc1 (stereo not drawn)	88.2
CC(C)c1ccc(CN2C(=O)C3(CCNCC3)Nc3ccccc32)cc1	82

SMILES	INHIBITION [%]
Cc1nn(C)c(C)c1CN1CCNCC1	-133.5
Cc1nc(-c2cccc(N3CCC(N4CCCC4)CC3)c2)cs1	71.6
Cc1cccc(CN2C[C@@H]3CC[C@H]2CN(Cc2[nH]cnc2C)C3)n1	50.9
Cn1cc(CN2CCN(CC3(c4ccccc4)CC3)CC2)cn1	78.9
Cc1cccc(C)c1Nc1noc2c1CN(C(=O)c1cn(C)cn1)CC2	88.3
COCCNC(=O)[C@@]12CCO[C@@H]1CCN(Cc1c(C)noc1C)C2	-191
CS(=O)(=O)N1CCC2(CCCN(Cc3ccccn3)C2)CC1	-200
c1ccc(CN2CCN3C[C@H](Oc4cncnc4)C[C@H]3C2)nc1	-102
c1[nH]c(CC2CCCC2)nc1CN1CCCC2(CCOC2)C1 (stereo not drawn)	82.2
Cc1c(C2SCC(=O)Nc3c2c(O)nn3C2CCCCC2)cnn1C (stereo not drawn)	-53.5
Cc1ccc(CN2CC3(CCN(C(=O)c4cccnc4)C3)C2)o1	-143
O=C(C1CC1)N1CCC2(CC1)OCCO2	-77.4
O=C1C[C@@H]2CC[C@H](CN1)N2C1CSCCSC1	-45.6
NC(=O)CN1CCCN(C(=O)Cc2ccc3ccccc3c2)CC1	-22.8
c1cc(COC[C@]23COC[C@H]2CN(Cc2ccsc2)C3)ccn1	41.6
Cn1cc(N2CC[C@@H]3CN(Cc4ccncc4)C[C@H]3C2=O)cn1	-102
CCC(O)(CNCc1cc[nH]n1)c1ccc(Br)cc1 (stereo not drawn)	76.4
NCC1Cc2cc(-c3nccc(N4CCC(O)CC4)n3)cc(F)c2O1 (stereo not drawn)	83.1
COc1cc(N2CCN(CC3CC3)c3nc(C)ccc3C2)ncn1	-65.6
Cc1nn(C)c2ncc(S(=O)(=O)N3CCN4CCCC4C3)cc12 (stereo not drawn)	-67.5
CCc1noc(C)c1C(=O)NCC(c1ccc(C)cc1)N(C)C (stereo not drawn)	71.4
